HEK293 tox – Cytotoxic Profiling in HEK 293 Cell Line of Diverse Libraries Using Quantitative High-Throughput Screening; HEK 293 viability, ATP luminescence (CellTiter-Glo), 48-72 h; Potency, µM (doses to about 115 µM), actives largely listed as inhibitors; 94,000 tested, 6.6% active; further: nearly all actives have a fitted effect of over 60% in size
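250 HEK 293 cells/well; compound by pintool; incubated 48 or 72 hr at 37 degree Celsius; CellTiter-Glo added, 10 min RT, luminescence imaged.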
NPR1 antag – Natriuretic polypeptide receptor (hNpr1) antagonism - Primary qHTS. Atrial natriuretic peptide receptor 1 (Homo sapiens), P16066. HEK293 hNpr1 GloSensor cGMP, ANP-stimulated luminescence. Potency, µM (series often up to 46.3 µM), actives largely listed as inhibitors. 76,000 tested, 1.6% active. AID 1347048, 2019; calls by dose curve; further: nearly all actives have a fitted effect of over 60% in size
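HEK293 cells stably expressing human Npr1 and cGMP GloSensor pGS-40F, loaded 2 h with 2% GloSensor reagent, given compound 30 min at room temperature. Luminescence read before and 20 min after 0.1 nM hNppA.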
FLuc inh – Firefly luciferase inhibition profiling of diverse chemical library using quantitative high-throughput screening; Luciferin 4-monooxygenase (Photinus pyralis), P08659; purified P. pyralis luciferase, luminescence, biochemical; Potency, µM (top dose mostly 115 µM), most hits filed as inhibitors; 76,000 tested, 2.5% active; further: nearly all actives have a fitted effect of over 65% in size
Target sequence (P08659 whole entry, looked up): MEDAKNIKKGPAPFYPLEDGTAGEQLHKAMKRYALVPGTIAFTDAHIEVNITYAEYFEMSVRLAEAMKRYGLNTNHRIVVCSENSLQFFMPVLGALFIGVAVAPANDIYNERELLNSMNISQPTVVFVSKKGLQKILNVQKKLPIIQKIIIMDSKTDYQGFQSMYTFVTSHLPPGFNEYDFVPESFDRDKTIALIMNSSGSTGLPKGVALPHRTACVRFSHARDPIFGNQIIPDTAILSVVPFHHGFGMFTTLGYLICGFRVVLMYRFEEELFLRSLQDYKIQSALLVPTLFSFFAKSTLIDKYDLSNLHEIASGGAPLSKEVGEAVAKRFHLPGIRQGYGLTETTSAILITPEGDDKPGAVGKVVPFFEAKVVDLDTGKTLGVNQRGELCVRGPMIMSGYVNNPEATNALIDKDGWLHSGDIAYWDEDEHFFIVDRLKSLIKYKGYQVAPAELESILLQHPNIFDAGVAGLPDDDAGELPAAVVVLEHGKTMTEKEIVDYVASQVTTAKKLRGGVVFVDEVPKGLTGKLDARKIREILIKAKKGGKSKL
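Purified 10nM P. pyralis luciferase with 10uM D-luciferin and 10uM ATP in 50mM Tris acetate pH 7.5, 10mM Mg acetate, 0.01% Tween-20, 0.05% BSA. qHTS titration; luminescence read by CCD imager.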
GPT2 inhibitor – Primary qHTS assay for inhibitors of Glutamate pyruvate transaminase 2 (GPT2); Alanine aminotransferase 2 (Homo sapiens), Q8TD30; Recombinant GPT2, coupled pyruvate oxidase/HRP Amplex Red fluorescence; Potency, µM (doses to about 57.7 µM), hits mostly inhibitors; 100,000 tested, 0.25% active; AID 1671188, 2021; further: nearly all actives have a fitted effect of over 60% in size
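Recombinant GPT2 (10ng/uL) with 250uM a-KG and 2mM L-alanine, 30 min at room temperature, in HEPES pH 7.5 buffer. Pyruvate detected by pyruvate oxidase/HRP/Amplex Red fluorescence after 30 min in the dark; AOA (50uM) as positive control.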
3T3 cytotox – Cytotoxic Profiling in NIH 3T3 Cell Line of Diverse Libraries Using Quantitative High-Throughput Screening. NIH 3T3 viability, CellTiter-Glo ATP luminescence, 48-72 h. Potency, µM (series often up to 96.7 µM), hits mostly inhibitors. 94,000 tested, 4.3% active; further: nearly all actives have a fitted effect of over 55% in size
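Cytotoxicity was measured by CellTiter-Glo ATP luminescence after 48 or 72 h compound exposure at 37 °C. Mouse NIH 3T3 fibroblasts were seeded at 400 cells/well and dosed by 23 nL pin transfer.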
A number is an active result. Sampled rows, rich in hits. Any-hit rate of the full collection: about 10%. Unless noted, the call rests on the fitted dose curve; in most records, active means well fitted curve in the direction sought with a large enough effect; inconclusive means small, poorly fitted or top-dose-only effect, or another doubt; inactive means no such curve, though single readings can be large; an effect the other way counts as inactive or inconclusive.

How did COc1ccccc1-c1cccc(CN2CCCC(C(=O)NCC(F)F)C2)c1 (centres undefined) do in these assays?
HEK293 tox: 39.8µM; GPT2 inhibitor: inactive; 3T3 cytotox: inconclusive

Results for O=C(C1CCCN1c1nccc(Nc2ccccc2F)n1)N1CCC(Cc2ccccc2)CC1 (centres undefined) ?
HEK293 tox: 28.2µM; GPT2 inhibitor: inactive; 3T3 cytotox: 39.8µM

How did NCc1cccc(-c2cccc(Cl)c2)c1 do in these assays?
HEK293 tox: inconclusive; GPT2 inhibitor: inactive; 3T3 cytotox: 89µM

Results for Cc1nn2c(c1-c1ccccc1C(C)C)N(C(=O)COc1ccccc1C(N)=O)CCC2 ?
HEK293 tox: 70.8µM; NPR1 antag: inactive; FLuc inh: inactive; GPT2 inhibitor: inactive; 3T3 cytotox: inconclusive

How did CN1c2cc(C(=O)N3CCN(c4ccccc4)CC3)ccc2C(=O)N2CCCCC21 (centres undefined) do in these assays?
HEK293 tox: inconclusive; NPR1 antag: inactive; FLuc inh: inactive; GPT2 inhibitor: inactive; 3T3 cytotox: inactive

Results for O=C1N[C@H](CC(=O)N2CCN(Cc3ccc4c(c3)OCO4)CC2)C(=O)Nc2ccccc21 ?
HEK293 tox: inactive; NPR1 antag: inactive; FLuc inh: inactive; GPT2 inhibitor: inactive; 3T3 cytotox: inactive

How did Cc1oc(C(O)c2ccccc2)nc1C(=O)Nc1ccc2[nH]ccc2c1 (centres undefined) do in these assays?
HEK293 tox: 100µM; NPR1 antag: inactive; FLuc inh: 50µM; GPT2 inhibitor: inactive; 3T3 cytotox: inconclusive

What do the screens show for `COc1ccc(C2(C(=O)NCCc3ncc(C)n3C3CC3)CC2)cc1`?
HEK293 tox: inconclusive; NPR1 antag: inactive; FLuc inh: inactive; GPT2 inhibitor: inactive; 3T3 cytotox: inactive

Results for CCc1noc(-c2ccn3c(CNC(=O)c4cc(F)ccc4Cl)nnc3c2)n1 ?
HEK293 tox: inactive; NPR1 antag: inactive; FLuc inh: inactive; GPT2 inhibitor: inactive; 3T3 cytotox: inactive

How did O=C(NCc1ccccn1)c1ccc2nnc(-c3cccc(C(F)(F)F)c3)n2c1 do in these assays?
HEK293 tox: inconclusive; GPT2 inhibitor: inactive; 3T3 cytotox: inconclusive

Results for O=C(c1ccncc1)N1CC(Oc2ccc(-c3noc(-c4ccccc4)n3)cc2)C1 ?
HEK293 tox: inconclusive; NPR1 antag: inactive; FLuc inh: inconclusive; GPT2 inhibitor: inactive; 3T3 cytotox: inactive

What do the screens show for `CC(C)CNC(=O)c1cn2cc(-c3ccccc3)sc2n1`?
HEK293 tox: 70.8µM; GPT2 inhibitor: inactive; 3T3 cytotox: inconclusive

What do the screens show for `Cc1cc2nc(CO[C@H]3CN(Cc4ccc5c(c4)OCO5)C[C@H]3F)[nH]c2cc1C`?
HEK293 tox: inconclusive; NPR1 antag: inactive; FLuc inh: inconclusive; GPT2 inhibitor: inactive; 3T3 cytotox: inconclusive

What do the screens show for `Cc1cc(C)n(-c2ccc(F)cc2CN2CCCC(CO)(Cc3ccccc3)C2)n1` (centres undefined)?
HEK293 tox: inconclusive; NPR1 antag: inactive; FLuc inh: inactive; GPT2 inhibitor: inactive; 3T3 cytotox: inconclusive

How did O=C1NC(=NC2CCCC2)C2(CCN(CC3CC3)CC2)N1c1cc(F)cc(F)c1 do in these assays?
HEK293 tox: inactive; GPT2 inhibitor: inactive; 3T3 cytotox: 32µM

What do the screens show for `CCc1nnc(CNC(=O)c2cn(CCN3CCNCC3)nn2)s1`?
HEK293 tox: inconclusive; NPR1 antag: inactive; FLuc inh: inactive; GPT2 inhibitor: inactive; 3T3 cytotox: inactive

How did CC1(Cc2ccc3c(c2)OCO3)CCCN(CC(=O)NCc2ccco2)C1 (centres undefined) do in these assays?
HEK293 tox: 45µM; NPR1 antag: inconclusive; FLuc inh: inactive; GPT2 inhibitor: inactive; 3T3 cytotox: inactive

What do the screens show for `COC(=O)C1=C(C)N=C2SC=C(CC(=O)NCCc3ccccc3)N2C1c1cccc(OC)c1` (centres undefined)?
HEK293 tox: 45µM; NPR1 antag: inactive; FLuc inh: inactive; GPT2 inhibitor: inactive; 3T3 cytotox: inconclusive

How did Cc1csc(Nc2ccc3ncn(Cc4ccccc4)c(=O)c3n2)n1 do in these assays?
HEK293 tox: inconclusive; NPR1 antag: inactive; FLuc inh: inactive; GPT2 inhibitor: inactive; 3T3 cytotox: inconclusive
